Reference: PubChem BioAssay AID1159580 (chemical genetic matrix, 2015)
The campaign covered roughly 5,500 compounds. About 2,000 (36%) were called active. Inconclusive results (about 18%) are left out. No stated cut-off is given here; in the data, active means normalized growth mostly below about 0.91 (no sharp cut-off); inconclusive means no clear call, values can overlap the other calls; inactive means mostly above about 0.92. This is one part of the list.

Experiment: chemical genetic growth profiling, strain panel (AID 1159580);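 further: tested at 20 µM; growth read once vehicle control cultures reached saturation at 30 °C; 1 = growth at the plate median or of vehicle wells; lower values mean less growth of the strain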
Settings: growth OD
[1] = S. cerevisiae deletion strains, locus YAL040C, strain CLN3, active compounds read low
[2] = S. cerevisiae deletion strains, locus YCL061C, strain MRC1 (second series), active compounds read low
[3] = S. cerevisiae deletion strains, locus YDR150W, strain NUM1, active compounds read low
[4] = S. cerevisiae deletion strains, locus YDR363W, strain ESC2, active compounds read low
[5] = S. cerevisiae deletion strains, locus YER002W, strain NOP16, active compounds read low
[6] = S. cerevisiae deletion strains, locus YMR263W, strain SAP30, active compounds read low
[7] = S. cerevisiae deletion strains, locus YMR307W, strain GAS1, active compounds read low
[8] = S. cerevisiae deletion strains, locus YNL175C, strain NOP13, active compounds read low
[9] = S. cerevisiae deletion strains, locus YNL197C, strain WHI3, active compounds read low
[10] = S. cerevisiae deletion strains, locus YNL224C, strain SQS1, active compounds read low
[11] = S. cerevisiae deletion strains, locus YOR083W, strain WHI5 (second series), active compounds read low
[12] = S. cerevisiae deletion strains, locus YPL055C, strain LGE1, active compounds read low
[13] = S. cerevisiae deletion strains, locus YAL013W, strain DEP1, active compounds read low
[14] = S. cerevisiae deletion strains, locus YJR075W, strain HOC1, active compounds read low
[15] = S. cerevisiae deletion strains, locus YNL153C, strain GIM3, active compounds read low
[16] = S. cerevisiae deletion strains, locus YNL322C, strain KRE1, active compounds read low
[17] = S. cerevisiae deletion strains, locus YPL241C, strain CIN2, active compounds read low

Measured: normalized growth

CNC(=O)c1cc2c(cn1)[nH]c1ccccc12
inactive: [1] 1.01 | [2] 1.01 | [3] 1 | [4] 1.01 | [5] 0.995 | S. cerevisiae deletion strains, locus YGR229C, strain SMI1, active compounds read low 1.05 | [6] 1 | [7] 0.997 | S. cerevisiae deletion strains, locus YNL128W, strain TEP1, active compounds read low 0.97 | [8] 0.986 | [9] 0.983 | [10] 0.989 | [11] 0.993 | [12] 1.02

C=CC1CN2CCC1CC2C(OC(C)=O)c1ccnc2ccc(OC)cc12 (configuration not stated)
inactive: [13] 1.01 | S. cerevisiae deletion strains, locus YBR229C, strain ROT2, active compounds read low 0.993 | S. cerevisiae deletion strains, locus YDL101C, strain DUN1, active compounds read low 1 | [3] 1.02 | S. cerevisiae deletion strains, locus YEL061C, strain CIN8, active compounds read low 0.957 | S. cerevisiae deletion strains, locus YGR078C, strain PAC10, active compounds read low 1 | S. cerevisiae deletion strains, locus YHR030C, strain SLT2, active compounds read low 1.06 | S. cerevisiae deletion strains, locus YHR087W, strain rtc3, active compounds read low 0.95 | S. cerevisiae deletion strains, locus YJL187C, strain SWE1, active compounds read low 1.01 | S. cerevisiae deletion strains, locus YJR043C, strain POL32, active compounds read low 1 | [14] 0.997 | S. cerevisiae deletion strains, locus YKL190W, strain CNB1, active compounds read low 0.982 | S. cerevisiae deletion strains, locus YLR039C, strain RIC1, active compounds read low 1.06 | S. cerevisiae deletion strains, locus YLR058C, strain SHM2 (second series), active compounds read low 1 | S. cerevisiae deletion strains, locus YLR085C, strain ARP6, active compounds read low 0.975 | S. cerevisiae deletion strains, locus YLR262C, strain YPT6, active compounds read low 1.06 | S. cerevisiae deletion strains, locus YML094W, strain GIM5, active compounds read low 0.997 | S. cerevisiae deletion strains, locus YMR219W, strain ESC1, active compounds read low 1 | [6] 0.984 | [7] 0.916 | [15] 1.02 | S. cerevisiae deletion strains, locus YNL298W, strain CLA4 (second series), active compounds read low 0.967 | [16] 1 | S. cerevisiae deletion strains, locus YNR030W, strain Alg12, active compounds read low 0.998 | [12] 0.999 | [17] 1 | S. cerevisiae deletion strains, locus YPR135W, strain CTF4, active compounds read low 1 | S. cerevisiae strains, strain wild type, active compounds read low 0.974

CNCCC(Oc1ccccc1OC)c1ccccc1 (configuration not stated)
inactive: [13] 0.996 | [1] 1.01 | [2] 1 | [3] 1.01 | [4] 1 | [5] 1 | [14] 1.01 | [15] 1.03 | [8] 1 | [9] 1.01 | [10] 1.01 | [16] 1 | [11] 1.03 | [12] 1.02 | [17] 0.996
